Results as given in PubChem BioAssay (NCI).
Where “and” joins values, the source holds several entries; their conditions need not be identical. Equal entries are not always repeated. Compounds without any hit were thinned out: in the full panel of roughly 83,000, 20% have a hit.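 Note: values are percent growth. 100 is the growth of untreated cells, values between 100 and 0 indicate rising inhibition; between -100 and 0 indicates cell death.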 Calls of active or inactive are those of the source. The calls were made as follows: active = growth percent below 10; inactive = the rest.

How the values were obtained:
Assay in all cases: NCI-60 one-dose screen, 48 h (100 = growth as untreated, 0 = no growth, -100 = all killed)
NCI-H23 lung = system: NCI-H23 lung
NCI-H226 lung = system: NCI-H226 lung
NCI-H322M lung = settings: 10 µM unless noted
HOP-62 NSCLC = system: HOP-62 NSCLC
NCI-H460 lung = system: NCI-H460 lung
HOP-92 NSCLC = system: HOP-92 NSCLC
NCI-H522 lung = settings: 10 µM unless noted
A549/ATCC NSCLC = system: A549/ATCC NSCLC
786-0 renal = system: 786-0 renal
COLO 205 colon = system: COLO 205 colon

Measured: growth

O=C1C(=O)c2ccccc2C(O)=C1CC=C(Cl)Cl
inactive: NCI-H23 lung; 10 µM unless noted 67.6% and 71.5% | NCI-H226 lung; 10 µM unless noted 73.4% and 63.5% | NCI-H322M lung 75.8% and 58% | HOP-62 NSCLC; 10 µM unless noted 50.9% and 61.3% | NCI-H460 lung; 10 µM unless noted 17.1% and 17.9% | HOP-92 NSCLC; 10 µM unless noted 36.4% and 87.3% | NCI-H522 lung 43.7% and 42.1% | A549/ATCC NSCLC; 10 µM unless noted 56% and 44.5% | 786-0 renal; 10 µM unless noted 39.5% and 60% | COLO 205 colon; 10 µM unless noted 57.1% and 57.7%

Cc1cccc(Cl)c1N
inactive: NCI-H23 lung; 10 µM unless noted 99.6% | NCI-H226 lung; 10 µM unless noted 118% | NCI-H322M lung 127% | HOP-62 NSCLC; 10 µM unless noted 104% | NCI-H460 lung; 10 µM unless noted 107% | HOP-92 NSCLC; 10 µM unless noted 94.1% | NCI-H522 lung 105% | A549/ATCC NSCLC; 10 µM unless noted 96.4% | 786-0 renal; 10 µM unless noted 113% | COLO 205 colon; 10 µM unless noted 119%

COc1ccc(S(=O)(=O)c2ccc(F)cc2)cc1
inactive: NCI-H23 lung; 10 µM unless noted 102% | NCI-H226 lung; 10 µM unless noted 97.1% | NCI-H322M lung 117% | HOP-62 NSCLC; 10 µM unless noted 109% | NCI-H460 lung; 10 µM unless noted 114% | HOP-92 NSCLC; 10 µM unless noted 92.7% | NCI-H522 lung 83.3% | A549/ATCC NSCLC; 10 µM unless noted 82.4% | 786-0 renal; 10 µM unless noted 103% | COLO 205 colon; 10 µM unless noted 113%

Nc1c(S(=O)(=O)O)cc(Br)c2c1C(=O)c1ccccc1C2=O
inactive: NCI-H23 lung; 10 µM unless noted 103% | NCI-H226 lung; 10 µM unless noted 98.2% and 99.6% | NCI-H322M lung 95.6% and 106% | HOP-62 NSCLC; 10 µM unless noted 88.1% and 111% | NCI-H460 lung; 10 µM unless noted 102% and 106% | HOP-92 NSCLC; 10 µM unless noted 73.4% | NCI-H522 lung 83% | A549/ATCC NSCLC; 10 µM unless noted 104% | 786-0 renal; 10 µM unless noted 106% and 110% | COLO 205 colon; 10 µM unless noted 97.5% and 106%

N#CC1c2ccccc2C=CN1C(=O)c1ccccc1 (configuration not stated)
inactive: NCI-H23 lung; 10 µM unless noted 104% and 112% | NCI-H226 lung; 10 µM unless noted 103% and 89.1% | NCI-H322M lung 105% and 103% | HOP-62 NSCLC; 10 µM unless noted 126% and 101% | NCI-H460 lung; 10 µM unless noted 106% and 98.9% | HOP-92 NSCLC; 10 µM unless noted 75.5% | NCI-H522 lung 103% and 91.7% | A549/ATCC NSCLC; 10 µM unless noted 104% and 107% | 786-0 renal; 10 µM unless noted 107% and 102% | COLO 205 colon; 10 µM unless noted 126% and 157%

CS/C(=C\c1ccc(C(=O)c2ccc(C)cc2)n1C)S(C)=O (configuration not stated)
active: NCI-H522 lung 6.15% [100 µM]
inactive: NCI-H23 lung; 10 µM 109% | NCI-H23 lung; 100 µM 66.2% | NCI-H226 lung; 10 µM 81.3% | NCI-H226 lung; 100 µM 72.3% | HOP-62 NSCLC; 10 µM 96.8% | HOP-62 NSCLC; 100 µM 76.9% | NCI-H460 lung; 10 µM 96.8% | NCI-H460 lung; 100 µM 91.4% | HOP-92 NSCLC; 10 µM 71.7% | HOP-92 NSCLC; 100 µM 64.6% | A549/ATCC NSCLC; 10 µM 85.1% | A549/ATCC NSCLC; 100 µM 65.7% | 786-0 renal; 10 µM 99.4% | 786-0 renal; 100 µM 74.1% | COLO 205 colon; 10 µM 126% | COLO 205 colon; 100 µM 93.5%

COc1ccc(COC=O)cc1
inactive: NCI-H23 lung; 10 µM unless noted 97.3% | NCI-H226 lung; 10 µM unless noted 100% | NCI-H322M lung 99.1% | HOP-62 NSCLC; 10 µM unless noted 98.4% | NCI-H460 lung; 10 µM unless noted 104% | HOP-92 NSCLC; 10 µM unless noted 109% | NCI-H522 lung 95.5% | A549/ATCC NSCLC; 10 µM unless noted 106% | 786-0 renal; 10 µM unless noted 103% | COLO 205 colon; 10 µM unless noted 108%

Nc1nc(=S)c2[nH]cnc2[nH]1
31.7% (inactive) and 2.46% (active): A549/ATCC NSCLC; 10 µM unless noted
active: NCI-H460 lung; 10 µM unless noted 3.77% and 6.79% | HOP-92 NSCLC; 10 µM unless noted -2.57% | NCI-H522 lung -4.74% and 7.57% | COLO 205 colon; 10 µM unless noted -27.5% and 7.45%
inactive: NCI-H23 lung; 10 µM unless noted 17.6% and 161% | NCI-H226 lung; 10 µM unless noted 39% and 37.4% | NCI-H322M lung 39.2% and 85.7% | HOP-62 NSCLC; 10 µM unless noted 16.5% and 18%
17.2% (inactive) and 9.97% (active): 786-0 renal; 10 µM unless noted

Cc1c(Cl)cc(Cl)c(N)c1Cl
inactive: NCI-H23 lung; 10 µM unless noted 103% | NCI-H226 lung; 10 µM unless noted 102% | NCI-H322M lung 115% | HOP-62 NSCLC; 10 µM unless noted 107% | NCI-H460 lung; 10 µM unless noted 105% | HOP-92 NSCLC; 10 µM unless noted 76.9% | NCI-H522 lung 97.4% | A549/ATCC NSCLC; 10 µM unless noted 107% | 786-0 renal; 10 µM unless noted 109% | COLO 205 colon; 10 µM unless noted 108%

CC(=O)Oc1ccc(C2(c3ccc(OC(C)=O)cc3)C(=O)Nc3ccccc32)cc1
inactive: NCI-H23 lung; 10 µM unless noted 41.5% and 54.4% | NCI-H226 lung; 10 µM unless noted 76.3% and 82.9% | NCI-H322M lung 33.1% and 33.7% | HOP-62 NSCLC; 10 µM unless noted 109% and 93.1% | NCI-H460 lung; 10 µM unless noted 104% | HOP-92 NSCLC; 10 µM unless noted 68.4% and 44.2% | NCI-H522 lung 95.7% and 83.2% | A549/ATCC NSCLC; 10 µM unless noted 96.1% and 98% | 786-0 renal; 10 µM unless noted 107% and 93%
4.98% (active) and 17.2% (inactive): COLO 205 colon; 10 µM unless noted
